Compound activity: PubChem, National Center for Advancing Translational Sciences (NCATS)
Shiga toxin inh = Shiga toxin inhibition | Vero cells, Shiga toxin protein synthesis inhibition reporter | inhibition, % at 38.7 µM | actives 9.2% (n = 290,000) | AID 2315; in the data active = inhibition mostly above about 28%, no sharp cut-off; inactive = mostly below about 43%; also: 0% is about no effect
Sm TGR block = inhibitors of Schistosoma mansoni thioredoxin glutathione reductase. purified TGR, DTNB reduction, TNB absorbance 405 nm. Potency, µM (titrated, usually from 114 µM), inactives show at the top dose activity change, negative = inhibition, usual class: inhibitors. actives 3% (n = 360,000). AID 485364; also: potency is read from the fitted curve at half-maximal effect; % is scaled to controls: 0 for no effect and ±100 for the full control effect; nearly all actives have a fitted effect of over 60% in size
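Kinetic colorimetric format: TGR-catalysed, NADPH-driven DTNB reduction monitored via TNB absorbance. Enzyme dispensed at 20 nM; compound exposure 15 min at room temperature before reaction start.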
TbPYK inhibitor = blocks Trypanosoma brucei pyruvate kinase. Q57TT1. TbPYK enzyme, Kinase-Glo Plus ATP luminescence, 45 min. Potency, µM (top dose mostly 76.8 µM), for inactives: top-dose activity, negative = inhibition, usual class: inhibitors. actives 0.12% (n = 410,000). AID 624173; also: potency is read from the fitted curve at half-maximal effect; % is scaled to controls: 0 for no effect and ±100 for the full control effect; nearly all actives have a fitted effect of over 50% in size
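Luminescence from Kinase-Glo Plus, added after a 45-minute room-temperature reaction, served as the end-point read-out. The enzyme and substrate were preincubated with compound before ADP (130 uM final) initiated turnover. Concentration-effect curves came from normalized qHTS data.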
FBPA Giardia inh = inhibitors of Giardia lamblia fructose-1,6-bisphosphate aldolase; A8B2U2; purified Giardia FBPA; Potency, µM (titrated, usually from 59.6 µM), inactives show at the top dose activity, negative = inhibition, most hits filed as inhibitors; actives 0.71% (n = 290,000); AID 2451; also: potency is read from the fitted curve at half-maximal effect; % is scaled to controls: 0 for no effect and ±100 for the full control effect; nearly all actives have a fitted effect of over 55% in size
Target sequence (A8B2U2 whole entry, looked up): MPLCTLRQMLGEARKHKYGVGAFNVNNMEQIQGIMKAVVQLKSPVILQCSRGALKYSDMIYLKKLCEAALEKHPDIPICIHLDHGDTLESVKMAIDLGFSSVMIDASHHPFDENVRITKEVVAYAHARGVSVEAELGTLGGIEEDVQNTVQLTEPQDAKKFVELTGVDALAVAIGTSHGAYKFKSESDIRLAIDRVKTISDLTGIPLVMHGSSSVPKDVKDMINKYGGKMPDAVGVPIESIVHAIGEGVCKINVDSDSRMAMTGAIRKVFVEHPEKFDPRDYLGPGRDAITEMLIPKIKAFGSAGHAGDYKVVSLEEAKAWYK
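Giardia FBPA (40 nM reagent) was preincubated 10 min at RT with compound (up to 57.5 uM final), then substrate plus GAPDH/TPI/NAD/arsenate coupling system with diaphorase/resazurin was added; resorufin fluorescence (525/598 nm) was read after 20 min.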
CHX counter = counter-screen for Shiga toxin inhibitors: cycloheximide protein synthesis inhibition; cell reporter, cycloheximide protein synthesis inhibition counterscreen; max response, %; actives 12% (n = 300,000); AID 2314; in the data active = max response mostly above about 13%, no sharp cut-off; inactive = mostly below about 14%; also: read at 38.3 µM for the half of the compounds with a filed dose; 0% is about no effect
LmPK inhibitor = inhibitors of Leishmania mexicana pyruvate kinase; Q27686; purified LmPK, Kinase-Glo ATP luminescence, 1 h; Potency, µM (series often up to 57.5 µM), for inactives: at the highest dose activity change, negative = inhibition, actives largely listed as inhibitors; actives 0.37% (n = 290,000); AID 1721; also: potency is read from the fitted curve at half-maximal effect; % is scaled to controls: 0 for no effect and ±100 for the full control effect
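ATP generated from ADP (0.1 mM) and PEP (0.5 mM) by 0.1 nM LmPK over 1 h at room temperature (pH 7.2 imidazole buffer) was detected by coupled luciferase luminescence. Values were normalized to uninhibited and no-enzyme wells.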
* hit, by the source's call; ! = not active in a repeat; [ ] = remark or other dose. The full list was thinned out, with hits kept by preference. Unless noted, calls follow the shape of the dose curve; as a rule, active = well fitted curve in the direction sought with a large enough effect; inconclusive = small, poorly fitted or top-dose-only effect, or another doubt; inactive = no such curve, though single readings can be large; an effect the other way counts as inactive or inconclusive.

How did O=C(Nc1ccc(F)cc1)OCCN1CCN(Cc2ccccc2)CCC1=O do in these assays?
Shiga toxin inh: 22; Sm TGR block: -12%; TbPYK inhibitor: 2%; FBPA Giardia inh: -2%[89.2 µM]; CHX counter: 11*!; LmPK inhibitor: -5%

What do the screens show for `Oc1c(C=Nc2cccc3cccnc23)sc2ccccc12`?
Shiga toxin inh: 82; Sm TGR block: 0%; FBPA Giardia inh: 5%; CHX counter: 31; LmPK inhibitor: inconclusive

What do the screens show for `CCOC(=O)c1ccc(CN(Cc2ccc(F)cc2)S(=O)(=O)c2ccc(F)c(C(=O)Nc3cc(Cl)ccc3OC)c2)cc1`?
Sm TGR block: -3%; TbPYK inhibitor: 5%

How did O=C(NC(=S)NCc1cccnc1)c1ccc([N+](=O)[O-])cc1 do in these assays?
Shiga toxin inh: -4; Sm TGR block: -15%; TbPYK inhibitor: -4%; FBPA Giardia inh: -25%; CHX counter: 7; LmPK inhibitor: 14%

How did COc1ccc(Cl)cc1-c1n[nH]c(=S)n1Cc1ccccc1 do in these assays?
Shiga toxin inh: -3; Sm TGR block: 0%; TbPYK inhibitor: inconclusive; FBPA Giardia inh: 22%; CHX counter: 1; LmPK inhibitor: inconclusive

What do the screens show for `CCOc1ccc(NC(=O)c2ccc(-c3csc(C)n3)cc2)cc1`?
Shiga toxin inh: 11; Sm TGR block: -3%; TbPYK inhibitor: -9%; FBPA Giardia inh: 8%; CHX counter: 8; LmPK inhibitor: -4%

Results for Cc1ccc(OCC(=O)O/N=C(\N)c2ccncc2)c(C)c1 ?
Shiga toxin inh: 114*; Sm TGR block: -2%; TbPYK inhibitor: -4%; FBPA Giardia inh: 4%; CHX counter: 33*; LmPK inhibitor: -3%

What do the screens show for `COc1ccc(C2C=C(c3ccc(Br)cc3)Nc3nnnn32)c(OC)c1` (stereo not drawn)?
Shiga toxin inh: 66*; Sm TGR block: -24%; TbPYK inhibitor: 6%; CHX counter: 33*

Results for CCOC(=O)c1[nH]c2c(c1-c1ccccc1)C(=O)CC(c1ccccc1)C2 (stereo not drawn) ?
Shiga toxin inh: 54*; Sm TGR block: 4%; TbPYK inhibitor: 5%; FBPA Giardia inh: 5%; CHX counter: 41*; LmPK inhibitor: 3%

Results for COc1ccc(N/C(C)=C/C(=S)Nc2ccccc2)cc1 ?
Shiga toxin inh: 43*; Sm TGR block: -33%; TbPYK inhibitor: 1%; FBPA Giardia inh: inconclusive; CHX counter: 32*; LmPK inhibitor: 0%

What do the screens show for `CC(C)c1ccc(OCc2ccc(C(=O)O)o2)cc1`?
Shiga toxin inh: 64*; Sm TGR block: -34%; TbPYK inhibitor: 0%; FBPA Giardia inh: inconclusive; CHX counter: 35*; LmPK inhibitor: 21%

How did COc1ccc(Nc2cc(C)c3cc(NC(=O)c4cc(OC)cc(OC)c4)ccc3n2)cc1 do in these assays?
Sm TGR block: 1%; TbPYK inhibitor: 3%

What do the screens show for `O=[N+]([O-])c1cc(-c2nc(-c3ccco3)no2)ccc1NCc1ccccc1`?
Sm TGR block: 35µM*; TbPYK inhibitor: -1%

Results for O=C(Nc1ccc(Cl)cc1)C(Cl)C(=O)c1ccccc1 (stereo not drawn) ?
Shiga toxin inh: 53; Sm TGR block: inconclusive; TbPYK inhibitor: inconclusive; FBPA Giardia inh: -2%; CHX counter: 19*; LmPK inhibitor: -1%

How did COc1cccc(C(=O)Nc2ccc3nc(SCCOc4ccccc4)sc3c2)c1 do in these assays?
Sm TGR block: -15%; TbPYK inhibitor: 1%

How did C=C(C)C(=O)/C=C/c1ccc(Br)cc1 do in these assays?
FBPA Giardia inh: 0%

How did CC(C)(CO)NC(=O)c1ccc2nc(Cc3cccc(Cl)c3)oc2c1 do in these assays?
Shiga toxin inh: 26*; Sm TGR block: 7%; TbPYK inhibitor: 1%; FBPA Giardia inh: 11%; CHX counter: 26*; LmPK inhibitor: 3%

Results for COc1cccc(-c2cc(C(=O)NCC3CCCO3)on2)c1 (stereo not drawn) ?
Shiga toxin inh: 48*; Sm TGR block: -9%; TbPYK inhibitor: 3%; CHX counter: 36*; LmPK inhibitor: -7%

Results for CCCC(=O)C1=C(O)C(C(=O)OC)C(C)(C)CC1=NCc1ccccc1 (stereo not drawn) ?
Shiga toxin inh: -5; Sm TGR block: 100µM*; TbPYK inhibitor: -15%; FBPA Giardia inh: 11%; CHX counter: 0; LmPK inhibitor: 0%

What do the screens show for `Cc1cc(C)c(-c2cc(C(=O)Nc3cc(C)ccc3C)[nH]n2)c(O)c1`?
Shiga toxin inh: -3; Sm TGR block: 8%; TbPYK inhibitor: 3%; FBPA Giardia inh: 3%; CHX counter: -6; LmPK inhibitor: -1%

What do the screens show for `Cc1ccc(-n2cc3c(c2-c2ccccc2Br)c(=O)n(C)c(=O)n3C)cc1N`?
Sm TGR block: 1%; TbPYK inhibitor: -13%

Results for CCOC(=O)C1CCN(C2=C(NS(=O)(=O)c3ccc(Cl)cc3)C(=O)c3ccccc3C2=O)CC1 ?
Shiga toxin inh: 11; Sm TGR block: inconclusive; TbPYK inhibitor: -10%; FBPA Giardia inh: inconclusive; CHX counter: -3; LmPK inhibitor: -28%

What do the screens show for `Cc1c(Cl)ccc2sc(NC(=O)c3ccco3)nc12`?
Shiga toxin inh: 83*; Sm TGR block: -9%; TbPYK inhibitor: 4%; FBPA Giardia inh: 12%; CHX counter: 67*; LmPK inhibitor: -3%

How did O=C1/C(=C\c2ccco2)SC(=S)N1C1CCCCC1 do in these assays?
Sm TGR block: 40µM*; FBPA Giardia inh: -6%; CHX counter: -4; LmPK inhibitor: 2%

Results for O=C(CN1CCN(Cc2ccccc2)CC1)Nc1ccc(Cl)cn1 ?
Shiga toxin inh: 10; Sm TGR block: -33%; TbPYK inhibitor: 8%; FBPA Giardia inh: 3%; CHX counter: 1; LmPK inhibitor: 0%

Results for CCOC(=O)c1noc2ncnc(N3CCN(c4ccccc4OC)CC3)c12 ?
Sm TGR block: 4%; TbPYK inhibitor: 0%

Results for O=C(O/N=C1\CCS(=O)(=O)c2sccc21)c1c(F)cccc1F ?
Shiga toxin inh: 7; TbPYK inhibitor: 2%; FBPA Giardia inh: -1%; CHX counter: 14*; LmPK inhibitor: -1%

What do the screens show for `COc1ccc(/C(N)=N/OC(=O)CN(C)S(=O)(=O)c2ccccc2)cc1`?
Shiga toxin inh: 41; Sm TGR block: 19%; TbPYK inhibitor: -10%; FBPA Giardia inh: -4%; CHX counter: 14; LmPK inhibitor: -1%

Results for CCc1cccc(CC)c1NC(=O)CSc1nc2ccc(N3C(=O)C4C5C=CC(C5)C4C3=O)cc2s1 (stereo not drawn) ?
Shiga toxin inh: -4; Sm TGR block: inconclusive; TbPYK inhibitor: -1%; FBPA Giardia inh: 0%; CHX counter: -4; LmPK inhibitor: 3%

Results for Cc1ccc(C)c(N2CCN(CCCNC(=O)c3ccc4nc(N5CCCCC5)sc4c3)CC2)c1 ?
Sm TGR block: -2%; TbPYK inhibitor: -4%
